{
  "source": "PubChem BioAssay AID2078",
  "about": "(The Scripps Research Institute Molecular Screening Center, 2009)",
  "tested_on": "Cytotoxicity",
  "test": "STAT3 blockade with qPCR and toxicity readouts – cell-based, STAT1 panel, cytotoxicity, late-stage follow-up (AID 2078)",
  "details": "cell reporter assay; series mostly up to 55.7 µM",
  "note": "Activity calls are given as the source filed them. No rule for the calls is given here.",
  "data": [
    {"molecule": "c1ccc(CC2CCN(c3ncnc4sccc34)CC2)cc1", "values": [
      {"measurement": "outcome", "result": "inactive"}
    ]}
  ]
}
